In PubChem BioAssay:
Several values for one entry are separate records, joined by “and”; a condition that tells them apart may be missing. Equal entries are not always repeated. Activity calls are given as the source filed them.

Columns and labels:
[1] = small molecules captured by biotinylated probe aFSTL3 – biochemical, small-molecule microarray, fluorescence 635/667, stem cell growth factor project, primary screen (AID 1064); conditions: higher = more signal; small-molecule microarray, probe aFSTL3, fluorescence unless noted;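 also: measures binding of the biotinylated anti-FSTL3 antibody to printed compounds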
[2] = binders from COS7 lysate, DM2A8 probe, primary screen, torsin A project, cell lysate, small-molecule microarray, fluorescence 635/667 (AID 1065); conditions: higher = more signal; small-molecule microarray, COS7 cell lysate, probe DM2A8, fluorescence, COS7 lysate expressing mutant human TOR1A unless noted
[3] = small molecules captured by biotinylated probe aFGF2 – biochemical, small-molecule microarray, fluorescence 635/667, stem cell growth factor project, primary screen (AID 1067); conditions: higher = more signal; small-molecule microarray, probe aFGF2, fluorescence unless noted;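 also: measures binding of biotinylated aFGF2 protein to printed compounds on slides; z-score merges feature fluorescence and signal-to-noise across triplicate slides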
[4] = small molecules captured by biotinylated probe aFGF10 – biochemical, small-molecule microarray, fluorescence 635/667, stem cell growth factor project, primary screen (AID 1071); conditions: higher = more signal; small-molecule microarray, probe aFGF10, fluorescence unless noted;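 also: score merges 667 nm spot intensity and signal to noise from triplicate slides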
[5] = target: Neurogenic locus notch homolog protein 2 (Homo sapiens) (UniProt Q04721); assay: small molecules binding Notch2 protein – biochemical, small-molecule microarray, 635 nm fluorescence, stem cell growth factors, primary screen (AID 1073); conditions: higher = more signal
[6] = target: Pro-neuregulin-1, membrane-bound isoform (Homo sapiens) (UniProt Q02297); assay: small molecules binding neuregulin-1 protein – biochemical, small-molecule microarray, fluorescence 635/667, psychiatric disease protein project, primary screen (AID 1075); conditions: NRG1 binding, 635 nm fluorescence, higher = more signal;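 also: score combines 667 nm spot fluorescence with signal to noise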
[7] = system: Neuregulin-1 EGF-like domain; assay: small molecules binding NRG1 EGF domain – biochemical, small-molecule microarray, 635 nm fluorescence, primary screen (AID 1081); conditions: higher = more signal;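 also: binding of the protein to compounds printed on small-molecule microarray slides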
[8] = FRG1 expression reporter modulators in myotubes – cell-based, C2C12 myotubes, firefly/Renilla luciferase, luminescence, FRG1 inhibition for FSHD, primary screen (AID 1084); conditions: FRG1 promoter luciferase; higher = more signal, called active from +8 up or from −8 down unless noted
[9] = small molecules captured by biotinylated probe aFST – biochemical, small-molecule microarray, fluorescence 635/667, stem cell growth factor project, primary screen (AID 1086); conditions: higher = more signal;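 also: score merges 667 nm fluorescence with signal-to-noise of each printed compound spot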
[10] = binders of probe aHhip on microarray, primary screen, stem cell growth factor project, biochemical, small-molecule microarray, fluorescence 635/667 (AID 1087); conditions: higher = more signal;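 also: score merges spot fluorescence at 667nm with spot signal to noise ratio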

Chain of Neurogenic locus notch homolog protein 2 (Homo sapiens) (Q04721 whole entry, looked up, canonical isoform): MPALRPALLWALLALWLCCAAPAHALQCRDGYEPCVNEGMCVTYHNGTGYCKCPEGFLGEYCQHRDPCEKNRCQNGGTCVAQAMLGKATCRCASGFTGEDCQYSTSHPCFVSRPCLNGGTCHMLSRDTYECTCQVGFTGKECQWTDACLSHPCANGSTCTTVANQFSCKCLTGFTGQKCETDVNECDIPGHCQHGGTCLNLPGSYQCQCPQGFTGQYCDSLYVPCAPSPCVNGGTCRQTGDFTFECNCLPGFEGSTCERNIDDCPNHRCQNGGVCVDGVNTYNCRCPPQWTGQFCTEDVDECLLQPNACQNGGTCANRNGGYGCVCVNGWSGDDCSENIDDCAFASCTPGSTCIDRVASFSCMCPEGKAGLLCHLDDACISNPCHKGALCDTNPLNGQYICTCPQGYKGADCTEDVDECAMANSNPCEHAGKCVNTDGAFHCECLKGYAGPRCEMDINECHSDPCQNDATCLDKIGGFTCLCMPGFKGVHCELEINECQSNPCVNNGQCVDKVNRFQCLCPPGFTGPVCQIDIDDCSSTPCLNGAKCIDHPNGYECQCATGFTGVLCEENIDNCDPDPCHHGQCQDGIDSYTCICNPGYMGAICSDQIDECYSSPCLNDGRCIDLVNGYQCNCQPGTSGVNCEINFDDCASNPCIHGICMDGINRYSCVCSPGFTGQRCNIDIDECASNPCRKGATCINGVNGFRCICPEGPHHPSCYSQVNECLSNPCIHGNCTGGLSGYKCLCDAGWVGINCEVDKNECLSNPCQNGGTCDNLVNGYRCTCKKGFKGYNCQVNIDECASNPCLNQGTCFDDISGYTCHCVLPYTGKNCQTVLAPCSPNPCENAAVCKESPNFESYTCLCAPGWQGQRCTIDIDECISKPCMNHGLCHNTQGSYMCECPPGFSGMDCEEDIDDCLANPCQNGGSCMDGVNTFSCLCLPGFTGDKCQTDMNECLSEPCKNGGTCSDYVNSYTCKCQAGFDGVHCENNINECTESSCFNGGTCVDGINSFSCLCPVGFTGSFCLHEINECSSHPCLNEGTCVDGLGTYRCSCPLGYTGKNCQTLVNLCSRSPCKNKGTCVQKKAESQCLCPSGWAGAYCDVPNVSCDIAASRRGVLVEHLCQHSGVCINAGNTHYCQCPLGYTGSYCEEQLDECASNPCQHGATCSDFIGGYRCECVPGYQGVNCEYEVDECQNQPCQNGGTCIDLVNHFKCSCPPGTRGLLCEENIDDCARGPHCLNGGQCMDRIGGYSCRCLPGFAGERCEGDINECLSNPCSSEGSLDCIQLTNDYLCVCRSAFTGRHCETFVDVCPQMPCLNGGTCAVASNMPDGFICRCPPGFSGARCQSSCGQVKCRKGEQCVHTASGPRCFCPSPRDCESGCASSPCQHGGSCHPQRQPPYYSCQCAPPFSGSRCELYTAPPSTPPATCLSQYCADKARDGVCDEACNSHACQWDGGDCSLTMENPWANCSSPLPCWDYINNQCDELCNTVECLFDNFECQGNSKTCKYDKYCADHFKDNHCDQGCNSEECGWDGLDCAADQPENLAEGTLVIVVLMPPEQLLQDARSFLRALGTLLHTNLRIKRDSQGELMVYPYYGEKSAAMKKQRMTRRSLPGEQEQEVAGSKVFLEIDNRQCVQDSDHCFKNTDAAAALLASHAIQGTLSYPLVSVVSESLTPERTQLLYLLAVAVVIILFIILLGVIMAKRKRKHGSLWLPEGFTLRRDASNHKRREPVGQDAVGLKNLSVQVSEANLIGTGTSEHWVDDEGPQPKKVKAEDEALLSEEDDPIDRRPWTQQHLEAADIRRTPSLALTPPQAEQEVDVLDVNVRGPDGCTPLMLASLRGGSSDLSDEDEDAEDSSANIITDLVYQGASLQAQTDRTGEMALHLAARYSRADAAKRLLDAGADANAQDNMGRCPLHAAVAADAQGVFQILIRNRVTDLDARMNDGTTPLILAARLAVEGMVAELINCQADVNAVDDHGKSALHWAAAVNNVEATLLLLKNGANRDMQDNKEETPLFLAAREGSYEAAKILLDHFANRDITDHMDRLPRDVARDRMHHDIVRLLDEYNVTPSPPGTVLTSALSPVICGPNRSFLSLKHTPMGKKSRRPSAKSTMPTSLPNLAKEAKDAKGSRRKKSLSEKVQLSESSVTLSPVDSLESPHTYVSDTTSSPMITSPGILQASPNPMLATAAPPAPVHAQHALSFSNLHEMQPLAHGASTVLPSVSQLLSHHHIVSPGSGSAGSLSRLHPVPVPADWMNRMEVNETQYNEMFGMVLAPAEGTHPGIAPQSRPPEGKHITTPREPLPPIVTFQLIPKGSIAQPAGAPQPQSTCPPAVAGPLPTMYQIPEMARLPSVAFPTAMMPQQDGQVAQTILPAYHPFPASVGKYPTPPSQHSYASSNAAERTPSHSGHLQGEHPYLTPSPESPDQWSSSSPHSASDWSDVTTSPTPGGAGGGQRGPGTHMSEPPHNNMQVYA
Chain of Pro-neuregulin-1, membrane-bound isoform (Homo sapiens) (Q02297 whole entry, looked up, the tested form may be a part, canonical isoform): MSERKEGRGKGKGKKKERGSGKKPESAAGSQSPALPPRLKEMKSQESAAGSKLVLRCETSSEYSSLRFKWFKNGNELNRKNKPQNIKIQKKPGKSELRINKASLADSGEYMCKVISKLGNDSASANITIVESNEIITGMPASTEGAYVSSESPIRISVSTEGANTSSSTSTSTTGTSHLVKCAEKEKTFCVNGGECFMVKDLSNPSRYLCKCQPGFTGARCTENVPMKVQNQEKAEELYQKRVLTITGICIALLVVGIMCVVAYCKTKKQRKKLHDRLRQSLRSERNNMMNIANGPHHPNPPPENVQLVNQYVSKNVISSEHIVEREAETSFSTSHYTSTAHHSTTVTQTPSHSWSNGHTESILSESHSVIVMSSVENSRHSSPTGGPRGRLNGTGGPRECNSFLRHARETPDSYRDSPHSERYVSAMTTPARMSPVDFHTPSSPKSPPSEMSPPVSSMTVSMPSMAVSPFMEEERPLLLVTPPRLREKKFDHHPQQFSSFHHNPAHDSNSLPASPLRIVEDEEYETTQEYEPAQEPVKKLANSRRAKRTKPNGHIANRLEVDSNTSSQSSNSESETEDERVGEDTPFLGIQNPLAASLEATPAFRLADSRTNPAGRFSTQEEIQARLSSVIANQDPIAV

SMILES	composite z-score [1]	composite z-score [2]	composite z-score [3]	composite z-score [4]	composite z-score [5]	composite z-score [6]	composite z-score [7]	z-score [8]	composite z-score [9]	composite z-score [10]
CCc1cc2c(nc1CC)CCN(CCC(C)=NOC)C2	0.515	0.974	-0.0097	0.324	0.608	0.0159	0.763	2.07 (inactive)	0.497	0.113
C=C(CC1(CNP(=O)(c2ccccc2)c2ccccc2)CC1)c1ccccc1	0.019	-0.115	0.179	0.33	0.777	1.69	0.525	-3.35 (inactive)	0.622	-0.0618
COC(=O)NCC=Cc1nc(CCC=CC(=O)O[C@H]2CC3CC(=O)O[C@@H](C=CCC(C)C)C[C@@H]4CC[C@H](C)[C@@H](C[C@@H](OC)C[C@H](C2)O3)O4)co1	-0.117	-0.381	-0.114	-0.328	-0.896	-0.657	-0.905	0.524 (inactive)	-0.15	-0.12
C[C@@H]1Cc2c(cnc3c2CN(C)CC3)CO1	-0.0578	0.442	-0.105	0.0502	-0.163	-0.93	-0.206	-0.989 (inactive)	0.0686	0.312
COc1cc2c(cc1O)C=[N+](C)CC2	-0.0131	-0.532	-0.172	-0.17	-0.718	-0.835	-0.286	-1.13 (inactive)	0.169	-0.639
COC(=O)[C@@]1(Cc2ccc(F)cc2)[C@H]2c3cc(C(=O)N(C)C)[nH]c3C[C@H]2CN1C(=O)c1ccccc1	0.0665 [setting not given]	-0.441 [setting not given]	-0.162 [setting not given]	0.203 [setting not given]	1.35	0.986	1.06	0.832 [setting not given] (inactive)	0.656	-0.236
OCc1ccc(C2=CC(c3cccs3)N(Cc3cccc(OC(F)(F)F)c3)CC2)cc1 (stereo not given)	-0.0593	0.466	-0.0996	-0.242	-0.515	0.764	0.536	-0.39 (inactive)	-0.0002	0.0908
C=C(CC1(C(C)NP(=O)(c2ccccc2)c2ccccc2)CC1)c1ccccc1 (stereo not given)	0.21	-0.954	0.208	0.851	1.01	1.16	0.714	-3.03 (inactive)	0.881	0.113
COC(=O)[C@H]1C(=O)c2ccccc2O[C@@](C(=O)OC)(c2ccccc2)[C@@H]1c1ccccc1	-0.384	-0.262	-0.149	0.179	0.343	-0.454	-1.02	-0.748 (inactive)	-0.204	-0.134
COC(=O)[C@@]1(Cc2ccccc2)[C@H]2c3cc(C(=O)N(C)C)n(C)c3C[C@H]2CN1C(=O)c1ccccc1	0.739	-0.389	0.175	0.536	1.59	2.02	1.14	1.51 (inactive)	0.566	0.189
C[C@H]1O[C@H]2C3=C(C(=O)[C@@H]4O[C@@H]4[C@@H]3O)[C@@H]1[C@@H]1[C@@H](C)OC=C3[C@@H](O)[C@H]4O[C@H]4C(=O)[C@]312	-0.294	0.0164	-0.102	-0.494	-0.468	-0.48	-0.894	-2.19 (inactive)	-0.293	-0.0994
CC1N(P(=O)(c2ccccc2)c2ccccc2)CC(O)(c2ccccc2)CC12CC2 (stereo not given)	0.401 and 0.0381	-1.21 and -0.157	0.0161 and 0.221	0.309 and 0.352	0.621 and 1.54	2 and 1.82	1.41 and 0.526	2.45 (inactive) and -0.78 (inactive)	-0.0551 and 1.02	0.238 and 0.535
CN1CCc2nc(CO)c(CO)cc2C1	-0.304	0.267	-0.0982	0.401	0.528	0.0016	0.611	0.294 (inactive)	0.242	0.0881
COC(=O)[C@H]1[C@H](c2ccccc2)C(=O)[C@]2(O)c3ccccc3O[C@@]12c1ccccc1	-0.521	0.824	-0.0894	0.273	0.472	0.113	0.348	-2.68 (inactive)	-0.12	-0.236
CCCc1cc2c(n1Cc1cccc(Cl)c1)C(C)C1CN(C(=O)c3ccccc3)C(C)(C(=O)OC)C21 (stereo not given)	1.04	0.49	0.169	0.241	1.51	1.92	1.11	0.703 (inactive)	0.578	0.192
COC(=O)C1(C)C=C2C(=C(C)C(=O)C2C)CN1 (stereo not given)	1.28	-0.297	-0.0627	-0.195	-0.483	0.367	1.55	3.71 (inactive)	0.706	0.107
